Reference: PubChem BioAssay (NCI)
Values joined by “and” are separate entries in the source; they are usually repeats but may differ in a detail not shown here. Equal values may be shown once. About 79,000 compounds went through this panel and 15% of them were active in at least one assay; those are over-represented in the sample as a whole. No stated cut-off is given here; in the data, active means growth inhibition above about 70%; inactive means the rest.

Assays:
[1] = NCI Yeast Anticancer Drug Screen. Data for the rad50 strain (AID 155);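 further: 0% = growth of vehicle-only cultures of the same strain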; settings: S. cerevisiae rad50 strain growth inhibition; at 50.0 µM; stronger effect = higher value
Method in brief: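 Cells are treated with compound, grown, and their growth is then scored against vehicle-only cultures of the same repair-deficient yeast strain.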

[2] = NCI Yeast Anticancer Drug Screen. Data for the mec2-1 strain (AID 157); settings: S. cerevisiae mec2-1 strain, at 50.0 µM, stronger effect = higher value
Method in brief: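 Readout is yeast growth inhibition, normalised to vehicle-treated controls, in the mec2-1 strain exposed to compound.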

[3] = NCI Yeast Anticancer Drug Screen. Data for the sgs1 mgt1 strain (AID 161);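 further: 0% = growth of cultures given vehicle only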; settings: S. cerevisiae sgs1 mgt1 strain, at 50.0 µM, stronger effect = higher value
Method in brief: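 This yeast growth screen uses a strain with defined DNA-repair lesions; compound-treated growth is compared with vehicle-treated growth.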

[4] = NCI Yeast Anticancer Drug Screen. Data for the cln2 rad14 strain (AID 165);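 further: 0% = growth equal to vehicle treated cultures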; settings: S. cerevisiae cln2 rad14 strain, at 50.0 µM, stronger effect = higher value
Method in brief: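 Relative to vehicle controls, growth inhibition of compound-treated cln2 rad14 yeast was recorded.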

[5] = NCI Yeast Anticancer Drug Screen. Data for the bub3 strain (AID 167); settings: S. cerevisiae bub3 mutant strain, at 50.0 µM, stronger effect = higher value
Method in brief: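 Part of a panel of yeast mutants defective in DNA damage repair or cell cycle regulation. Each strain is grown with compound, and inhibition is calculated relative to solvent-treated cultures.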

[6] = NCI Yeast Anticancer Drug Screen. Data for the mlh1 rad18 strain (AID 175); settings: S. cerevisiae mlh1 rad18 strain growth inhibition; at 50.0 µM; stronger effect = higher value
Method in brief: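 Test agents were incubated with a yeast strain of defined genotype (DNA damage repair defect). Inhibition of growth was derived by comparison with vehicle-exposed cultures.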

Measured: growth inhibition

NC(N)=NCCCC1NC(=O)C(Cc2ccc(O)cc2)NC1=O (configuration not stated)
inactive: [1] 15.3% and -3.3% | [2] 21.8% and -3.25% | [3] 48.9% and -4.85% | [4] -5.05% and -8.55% | [5] 38.2% and 3.55% | [6] 33.2% and -1.6%

O=C(O)C(O)C(O)C(O)C(=O)CO (configuration not stated)
inactive: [1] -2.25% and -13.1% | [2] -27.3% and -1.05% | [3] -4.9% and -10.4% | [4] -32.6% and -40.5% | [5] -16.9% and -42.5% | [6] -19.2% and 13.7%

CC(Cc1ccccc1)NC(=O)c1ccccc1 (configuration not stated)
inactive: [1] 18.2% and 5.45% | [2] 3.3% and -1.1% | [3] -19.9% and -2.25% | [4] -93.5% and -7.65% | [5] -14.9% and 2.45% | [6] 7.4% and -5.3%

CC(C)=CCCC(C)C1CCC2(C)C3=C(CCC12C)C1(C)CCC(O)C(C)(C)C1CC3 (configuration not stated)
inactive: [1] 32.6% and 9.75% | [2] 16.4% and 2.65% | [3] 27.6% and 20.9% | [4] 25.9% and -0.25% | [5] 7.8% and 15.2% | [6] 23.9% and 29.6%

C=CCSC1=NC(=O)C(CCCC)C(=O)N1C (configuration not stated)
inactive: [1] 7.75% and -1.7% | [2] 2.65% and 7.25% | [3] 4.25% and 6.3% | [4] -35.5% and -24.9% | [5] -22% and 7.5% | [6] 10.8% and 7.5%

O=c1[nH]c(=O)n(C2OC(CO)C(O)C2O)c2nccnc12 (configuration not stated)
inactive: [1] 10.5% and 5.1% | [2] 8.9% and 4.95% | [3] 0.55% and -5.75% | [4] 26.8% and 2.95% | [5] -13.2% and -20.9% | [6] 4.55% and -11.4%

COC(=O)C1(C)CCCC2(C)c3cc(OC)ccc3C=CC12 (configuration not stated)
inactive: [1] 14.5% and 6.75% | [2] -1.8% and 8.1% | [3] -0.6% and 2.55% | [4] -0.6% and 4.75% | [5] 2.5% and 21.5% | [6] 4.45% and 1.2%

O=C(CCc1ccccc1)CCc1ccccc1
inactive: [1] -28.6% and 33.6% | [2] -4.3% and 4.85% | [3] 28.8% and 7.55% | [4] -30.9% and 27.6% | [5] 0.55% and 35.2% | [6] -20.4% and 26.6%

CC(=O)OCC(=O)c1ccc(-c2ccccc2)cc1
inactive: [1] 6.55% and 7.65% | [2] -14.8% and 4.5% | [3] 14.1% | [4] 8.35% and -22.8% | [5] 39.9% and 28.6% | [6] 18.8% and 23.9%

Cc1cc(Cc2cc(C)c(O)c(C(=O)O)c2)cc(C(=O)O)c1O
inactive: [1] 0.25% and -7.15% | [2] 10.1% and -0.4% | [3] 2.35% and 0.2% | [4] -91.8% and -2.45% | [5] 27.3% and 4.85% | [6] 7.05% and -16.3%

CN(C)c1ccc(/C=C2\c3ccccc3-c3ccc([N+](=O)[O-])cc32)cc1
inactive: [1] 20.9% and 6.65% | [2] -9.8% and -6.75% | [3] -21.1% and -11% | [4] -27.2% and -8.2% | [5] -19.6% and 4.45% | [6] -4.35% and 8%

CN(C)CC1CCCC(CN2CCCCC2)C1=O (configuration not stated)
inactive: [1] -13.3% and -7.95% | [2] -37.8% and 9.7% | [3] -33.5% and 8.2% | [4] 4.6% and -38.9% | [5] -11.6% and -9.5% | [6] -6.4% and 9.4%

O=C(O)C1=C/C(=C(/c2ccccc2)c2cc(C(=O)O)c(O)c3ccccc23)c2ccccc2C1=O
inactive: [1] 4.2% and -7.7% | [2] -29.1% and -27.1% | [3] -21.2% and -34.4% | [4] 22.7% and 23.1% | [5] -9.45% and -3.8% | [6] -1.45% and -4.1%

COC1C(O)C(O)C(O)C(O)C1O (configuration not stated)
inactive: [1] 0.95% and -11.2% | [2] -4.8% and -13.4% | [3] -0.35% and -18.1% | [4] 21.2% and 9.9% | [5] -3.1% and -31.4% | [6] -0.45% and -15.6%

COc1cc(C2c3cc4c(cc3C(OC(=O)c3ccc[n+](C)c3)C3COC(=O)C23)OCO4)cc(OC)c1OC (configuration not stated)
inactive: [1] -16.2% and -3.1% | [2] -11.3% and 8.1% | [3] -11.3% and 2.3% | [4] -17.5% and -1.65% | [5] 13.1% and 41.8% | [6] 5.45% and 9.45%

O=C(O)c1cc([N+](=O)[O-])c2c(c1)P(=O)(O)c1cc(C(=O)O)cc([N+](=O)[O-])c1O2
inactive: [1] 19.9% and 10.8% | [2] -1.35% and 3.05% | [3] 7.65% and 4.55% | [4] 5.9% and 4.05% | [5] -0.6% and -2.1% | [6] 13.7% and 7.85%

CC(COC(=O)c1ccccc1)NC1CCCCC1 (configuration not stated)
inactive: [1] 12.3% and 21.9% | [2] 1.05% and -0.85% | [3] 13.7% and 10.7% | [4] -27.6% and -0.55% | [5] -10.3% and 0.7% | [6] 10.4% and -0.2%

COC(=O)C(C)NC(=O)c1c2nc3c(C(=O)NC(C)C(=O)OC)ccc(C)c3oc-2c(C)c(=O)c1N (configuration not stated)
inactive: [1] 2.9% and 13.8% | [2] 14.7% and -7.2% | [3] 0.1% and -14.9% | [4] 22% and 15% | [5] 7.25% and -4.65% | [6] 29.1% and -4.85%

COc1cc(C)c2c(ccc3ccccc32)n1
inactive: [1] 24.6% and 23.9% | [2] 19.5% and 24.4% | [3] 16.5% and 11.2% | [4] -9.35% and 21.9% | [5] 10.2% and 16.4% | [6] 61.2% and 18.9%

OC/C=C/c1ccccc1
inactive: [1] 5.7% and 14.7% | [2] 6.7% and -3.15% | [3] 12.1% and -16.6% | [4] 10.1% and -2.55% | [5] 2.65% and 12.1% | [6] 14.7% and -8.85%

C[N+](C)(C)CCO
inactive: [1] -16.1% and 2.25% | [2] -22.9% and -8.65% | [3] -5.85% and -6.65% | [4] 21.1% and 13.4% | [5] 16.5% and 16.8% | [6] 0.85% and -2.2%

CC(C)(C)c1cc([N+](C)(C)C)cc(C(C)(C)C)n1
inactive: [1] 1.6% and 19.6% | [2] -5.3% and 8.25% | [3] 1.05% and 14.8% | [4] 2.3% and -16.7% | [5] 20.6% and -2.05% | [6] 6.3% and -5.55%
